Test results from ChEMBL document CHEMBL2218924, “A broad activity screen in support of a chemogenomic map for kinase signalling research and drug discovery” (Biochem J, 2013).

Experiments:
[1] = biological target: Calcium/calmodulin-dependent protein kinase type 1 (Homo sapiens) (UniProt Q14012); settings: at 1 µM
[2] = biological target: Calcium/calmodulin-dependent protein kinase type 1 (Homo sapiens) (UniProt Q14012); settings: at 10 µM
[3] = biological target: Calcium/calmodulin-dependent protein kinase type II subunit beta (Homo sapiens) (UniProt Q13554); settings: at 1 µM
Calcium/calmodulin-dependent protein kinase type II subunit beta (Homo sapiens), sequence (Q13554 whole entry): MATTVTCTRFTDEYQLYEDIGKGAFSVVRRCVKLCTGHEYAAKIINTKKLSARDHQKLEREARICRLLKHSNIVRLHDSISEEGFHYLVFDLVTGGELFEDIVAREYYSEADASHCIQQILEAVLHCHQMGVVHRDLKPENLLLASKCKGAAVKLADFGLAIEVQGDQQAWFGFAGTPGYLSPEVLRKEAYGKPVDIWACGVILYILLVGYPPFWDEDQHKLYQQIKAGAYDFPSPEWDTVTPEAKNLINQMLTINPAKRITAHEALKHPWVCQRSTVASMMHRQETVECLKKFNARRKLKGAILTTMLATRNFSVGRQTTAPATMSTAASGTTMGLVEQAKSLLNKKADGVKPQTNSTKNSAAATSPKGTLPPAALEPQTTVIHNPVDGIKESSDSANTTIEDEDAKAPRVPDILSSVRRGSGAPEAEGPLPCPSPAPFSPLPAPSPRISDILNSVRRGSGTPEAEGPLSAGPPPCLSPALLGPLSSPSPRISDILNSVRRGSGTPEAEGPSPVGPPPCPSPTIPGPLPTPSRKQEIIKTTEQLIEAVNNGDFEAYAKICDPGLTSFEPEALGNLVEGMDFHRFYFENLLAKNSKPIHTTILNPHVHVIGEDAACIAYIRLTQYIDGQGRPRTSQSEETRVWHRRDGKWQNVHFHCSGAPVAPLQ

[4] = biological target: Calcium/calmodulin-dependent protein kinase type II subunit beta (Homo sapiens) (UniProt Q13554); settings: at 10 µM
[5] = biological target: Calcium/calmodulin-dependent protein kinase type II subunit gamma (Homo sapiens) (UniProt Q13555); settings: at 1 µM
Calcium/calmodulin-dependent protein kinase type II subunit gamma (Homo sapiens), sequence (Q13555 whole entry): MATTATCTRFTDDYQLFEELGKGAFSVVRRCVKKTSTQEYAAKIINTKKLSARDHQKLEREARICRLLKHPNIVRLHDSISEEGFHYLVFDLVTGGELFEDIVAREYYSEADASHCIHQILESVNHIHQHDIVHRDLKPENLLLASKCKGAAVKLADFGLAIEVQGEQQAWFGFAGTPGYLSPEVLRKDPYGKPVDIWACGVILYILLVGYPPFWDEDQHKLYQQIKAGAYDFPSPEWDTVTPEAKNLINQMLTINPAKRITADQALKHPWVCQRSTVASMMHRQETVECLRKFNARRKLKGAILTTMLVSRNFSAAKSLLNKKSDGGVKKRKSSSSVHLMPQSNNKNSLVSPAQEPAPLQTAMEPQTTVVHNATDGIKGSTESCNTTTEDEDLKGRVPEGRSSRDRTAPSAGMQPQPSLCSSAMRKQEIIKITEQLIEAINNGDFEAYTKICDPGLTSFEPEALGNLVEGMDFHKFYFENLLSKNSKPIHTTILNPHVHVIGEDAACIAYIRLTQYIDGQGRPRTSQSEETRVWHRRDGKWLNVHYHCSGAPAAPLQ

[6] = biological target: Calcium/calmodulin-dependent protein kinase type II subunit gamma (Homo sapiens) (UniProt Q13555); settings: at 10 µM
[7] = biological target: Calcium/calmodulin-dependent protein kinase type II subunit delta (Homo sapiens) (UniProt Q13557); settings: at 1 µM
Calcium/calmodulin-dependent protein kinase type II subunit delta (Homo sapiens), sequence (Q13557 whole entry): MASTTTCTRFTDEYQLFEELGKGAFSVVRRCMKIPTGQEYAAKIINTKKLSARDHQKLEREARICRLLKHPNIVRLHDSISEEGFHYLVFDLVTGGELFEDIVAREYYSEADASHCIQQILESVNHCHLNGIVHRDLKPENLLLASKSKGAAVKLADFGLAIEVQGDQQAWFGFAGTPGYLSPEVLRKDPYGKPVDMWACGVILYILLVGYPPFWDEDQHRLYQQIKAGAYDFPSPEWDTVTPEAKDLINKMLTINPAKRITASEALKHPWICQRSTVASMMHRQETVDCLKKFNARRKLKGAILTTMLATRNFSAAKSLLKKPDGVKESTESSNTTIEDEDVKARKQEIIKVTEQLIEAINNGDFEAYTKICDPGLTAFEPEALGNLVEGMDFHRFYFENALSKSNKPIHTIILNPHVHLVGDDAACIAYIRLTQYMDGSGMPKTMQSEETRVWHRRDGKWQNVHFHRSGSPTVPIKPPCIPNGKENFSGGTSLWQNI

[8] = biological target: Calcium/calmodulin-dependent protein kinase type II subunit delta (Homo sapiens) (UniProt Q13557); settings: at 10 µM
[9] = biological target: T1, Calcium/calmodulin-dependent protein kinase type IV (Homo sapiens) (UniProt Q16566); settings: at 1 µM
T1 sequence (whole entry): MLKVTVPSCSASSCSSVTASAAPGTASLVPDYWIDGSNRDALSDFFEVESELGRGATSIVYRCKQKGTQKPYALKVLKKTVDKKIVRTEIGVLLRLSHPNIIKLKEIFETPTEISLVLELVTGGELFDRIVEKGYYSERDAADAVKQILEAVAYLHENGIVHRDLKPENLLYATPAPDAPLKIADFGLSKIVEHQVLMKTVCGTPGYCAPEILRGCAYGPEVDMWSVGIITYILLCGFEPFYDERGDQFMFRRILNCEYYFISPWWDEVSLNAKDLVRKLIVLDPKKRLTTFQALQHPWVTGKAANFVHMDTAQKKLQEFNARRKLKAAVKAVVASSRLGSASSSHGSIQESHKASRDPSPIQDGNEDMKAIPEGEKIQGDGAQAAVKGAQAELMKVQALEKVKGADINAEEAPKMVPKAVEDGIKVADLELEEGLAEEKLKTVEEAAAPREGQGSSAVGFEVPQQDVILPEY

[10] = biological target: T1, Calcium/calmodulin-dependent protein kinase type IV (Homo sapiens); settings: at 10 µM
[11] = biological target: Death-associated protein kinase 1 (Homo sapiens) (UniProt P53355); settings: at 10 µM
Death-associated protein kinase 1 (Homo sapiens), sequence (P53355 whole entry, looked up): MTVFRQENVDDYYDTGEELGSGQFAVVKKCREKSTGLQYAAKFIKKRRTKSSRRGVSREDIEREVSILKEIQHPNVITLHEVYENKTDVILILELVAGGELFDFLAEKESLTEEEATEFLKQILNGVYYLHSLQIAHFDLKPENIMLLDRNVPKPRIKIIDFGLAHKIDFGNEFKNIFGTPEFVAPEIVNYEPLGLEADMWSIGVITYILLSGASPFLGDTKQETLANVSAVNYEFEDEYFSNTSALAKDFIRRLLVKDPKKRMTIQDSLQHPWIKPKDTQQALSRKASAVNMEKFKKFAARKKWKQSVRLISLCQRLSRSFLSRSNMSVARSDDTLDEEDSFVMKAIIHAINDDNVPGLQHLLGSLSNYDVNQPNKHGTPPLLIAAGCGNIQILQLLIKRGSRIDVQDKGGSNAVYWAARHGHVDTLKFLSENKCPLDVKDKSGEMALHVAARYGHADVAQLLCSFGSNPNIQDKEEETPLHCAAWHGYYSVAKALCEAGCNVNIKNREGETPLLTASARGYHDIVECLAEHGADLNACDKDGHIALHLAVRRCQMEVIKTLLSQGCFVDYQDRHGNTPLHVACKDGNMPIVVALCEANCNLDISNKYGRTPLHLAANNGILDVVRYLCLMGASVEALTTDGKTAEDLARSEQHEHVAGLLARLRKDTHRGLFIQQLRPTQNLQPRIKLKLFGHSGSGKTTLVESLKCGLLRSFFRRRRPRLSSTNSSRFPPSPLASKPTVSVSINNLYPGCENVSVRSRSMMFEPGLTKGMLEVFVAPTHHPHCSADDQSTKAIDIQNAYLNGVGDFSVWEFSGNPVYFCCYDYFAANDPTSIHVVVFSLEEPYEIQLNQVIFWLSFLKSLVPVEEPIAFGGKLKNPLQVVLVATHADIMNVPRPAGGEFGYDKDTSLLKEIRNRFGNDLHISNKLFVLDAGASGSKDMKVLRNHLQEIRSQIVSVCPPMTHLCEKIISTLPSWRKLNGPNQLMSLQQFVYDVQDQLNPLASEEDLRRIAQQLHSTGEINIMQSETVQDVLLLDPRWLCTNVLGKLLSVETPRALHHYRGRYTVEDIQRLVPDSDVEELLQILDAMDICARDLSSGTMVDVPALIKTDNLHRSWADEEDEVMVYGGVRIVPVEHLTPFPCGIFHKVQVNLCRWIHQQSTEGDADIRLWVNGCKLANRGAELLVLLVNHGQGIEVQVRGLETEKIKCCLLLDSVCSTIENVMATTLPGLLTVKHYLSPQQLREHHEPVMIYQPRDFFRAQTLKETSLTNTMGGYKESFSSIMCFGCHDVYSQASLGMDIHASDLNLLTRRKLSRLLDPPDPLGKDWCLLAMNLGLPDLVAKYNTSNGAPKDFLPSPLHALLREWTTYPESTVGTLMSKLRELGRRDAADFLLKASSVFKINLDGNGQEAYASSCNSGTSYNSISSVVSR

[12] = biological target: Death-associated protein kinase 2 (Homo sapiens) (UniProt Q9UIK4); settings: at 1 µM
Death-associated protein kinase 2 (Homo sapiens), sequence (Q9UIK4 whole entry, looked up): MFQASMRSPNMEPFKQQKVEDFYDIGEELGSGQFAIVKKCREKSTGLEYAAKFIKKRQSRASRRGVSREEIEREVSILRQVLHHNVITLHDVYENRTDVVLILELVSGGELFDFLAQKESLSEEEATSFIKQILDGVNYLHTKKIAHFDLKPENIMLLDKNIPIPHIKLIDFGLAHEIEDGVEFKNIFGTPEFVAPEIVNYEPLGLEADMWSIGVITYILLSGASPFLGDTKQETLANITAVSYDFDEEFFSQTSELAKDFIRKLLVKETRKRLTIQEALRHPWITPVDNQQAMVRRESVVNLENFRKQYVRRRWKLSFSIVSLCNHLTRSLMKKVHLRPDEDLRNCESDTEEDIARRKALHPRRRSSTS

[13] = biological target: Death-associated protein kinase 2 (Homo sapiens) (UniProt Q9UIK4); settings: at 10 µM
[14] = biological target: T2, Serine/threonine-protein kinase DCLK2 (Homo sapiens) (UniProt Q8N568); settings: at 1 µM
T2 sequence (whole entry): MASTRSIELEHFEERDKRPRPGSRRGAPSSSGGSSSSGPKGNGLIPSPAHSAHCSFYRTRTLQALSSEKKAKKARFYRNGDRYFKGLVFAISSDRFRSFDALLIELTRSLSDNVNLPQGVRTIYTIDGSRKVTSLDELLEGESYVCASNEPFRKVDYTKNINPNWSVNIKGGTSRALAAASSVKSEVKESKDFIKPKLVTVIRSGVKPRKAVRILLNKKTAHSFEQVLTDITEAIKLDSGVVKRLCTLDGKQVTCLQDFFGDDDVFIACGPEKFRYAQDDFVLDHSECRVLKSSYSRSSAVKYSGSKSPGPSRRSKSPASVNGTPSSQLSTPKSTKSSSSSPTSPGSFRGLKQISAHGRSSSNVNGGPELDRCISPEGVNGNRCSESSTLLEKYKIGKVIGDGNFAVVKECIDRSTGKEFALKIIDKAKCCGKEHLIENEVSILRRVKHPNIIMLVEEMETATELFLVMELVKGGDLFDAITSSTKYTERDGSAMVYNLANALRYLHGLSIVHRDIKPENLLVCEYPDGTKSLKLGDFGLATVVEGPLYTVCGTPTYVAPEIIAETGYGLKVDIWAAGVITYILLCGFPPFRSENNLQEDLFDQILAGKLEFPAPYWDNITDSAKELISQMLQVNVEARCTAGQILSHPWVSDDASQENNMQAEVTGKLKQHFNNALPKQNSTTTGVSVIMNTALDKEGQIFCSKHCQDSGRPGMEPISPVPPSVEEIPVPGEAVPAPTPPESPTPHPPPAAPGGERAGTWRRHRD

[15] = biological target: T2, Serine/threonine-protein kinase DCLK2 (Homo sapiens); settings: at 10 µM
[16] = biological target: T3, Discoidin domain-containing receptor 2 (Homo sapiens) (UniProt Q16832); settings: at 1 µM
T3 sequence (whole entry): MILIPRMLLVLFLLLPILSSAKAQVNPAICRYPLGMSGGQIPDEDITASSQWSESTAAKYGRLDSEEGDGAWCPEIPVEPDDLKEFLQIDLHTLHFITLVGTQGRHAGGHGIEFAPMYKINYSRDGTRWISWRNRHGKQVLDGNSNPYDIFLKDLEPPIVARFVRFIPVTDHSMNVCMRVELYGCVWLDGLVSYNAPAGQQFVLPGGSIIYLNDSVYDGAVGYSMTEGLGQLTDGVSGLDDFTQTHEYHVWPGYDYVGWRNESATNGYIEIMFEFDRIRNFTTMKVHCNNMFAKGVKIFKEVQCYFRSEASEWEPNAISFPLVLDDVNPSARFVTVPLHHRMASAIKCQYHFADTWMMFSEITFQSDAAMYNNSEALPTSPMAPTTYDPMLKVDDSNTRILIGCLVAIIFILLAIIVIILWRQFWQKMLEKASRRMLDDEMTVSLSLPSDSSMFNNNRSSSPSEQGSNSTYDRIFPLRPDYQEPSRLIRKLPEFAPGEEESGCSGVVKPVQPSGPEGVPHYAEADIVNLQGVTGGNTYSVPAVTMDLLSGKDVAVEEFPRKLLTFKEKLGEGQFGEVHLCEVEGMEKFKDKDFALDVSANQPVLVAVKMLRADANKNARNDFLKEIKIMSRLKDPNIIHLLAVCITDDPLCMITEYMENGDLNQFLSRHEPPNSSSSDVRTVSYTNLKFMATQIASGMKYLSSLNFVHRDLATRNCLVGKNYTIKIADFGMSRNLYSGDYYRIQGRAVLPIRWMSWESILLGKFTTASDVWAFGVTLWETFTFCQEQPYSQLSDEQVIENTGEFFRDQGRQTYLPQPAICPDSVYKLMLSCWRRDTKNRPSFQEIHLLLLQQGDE

[17] = biological target: T3, Discoidin domain-containing receptor 2 (Homo sapiens); settings: at 10 µM
[18] = biological target: T4, Myotonin-protein kinase (Homo sapiens) (UniProt Q09013); settings: at 1 µM
T4 sequence (whole entry): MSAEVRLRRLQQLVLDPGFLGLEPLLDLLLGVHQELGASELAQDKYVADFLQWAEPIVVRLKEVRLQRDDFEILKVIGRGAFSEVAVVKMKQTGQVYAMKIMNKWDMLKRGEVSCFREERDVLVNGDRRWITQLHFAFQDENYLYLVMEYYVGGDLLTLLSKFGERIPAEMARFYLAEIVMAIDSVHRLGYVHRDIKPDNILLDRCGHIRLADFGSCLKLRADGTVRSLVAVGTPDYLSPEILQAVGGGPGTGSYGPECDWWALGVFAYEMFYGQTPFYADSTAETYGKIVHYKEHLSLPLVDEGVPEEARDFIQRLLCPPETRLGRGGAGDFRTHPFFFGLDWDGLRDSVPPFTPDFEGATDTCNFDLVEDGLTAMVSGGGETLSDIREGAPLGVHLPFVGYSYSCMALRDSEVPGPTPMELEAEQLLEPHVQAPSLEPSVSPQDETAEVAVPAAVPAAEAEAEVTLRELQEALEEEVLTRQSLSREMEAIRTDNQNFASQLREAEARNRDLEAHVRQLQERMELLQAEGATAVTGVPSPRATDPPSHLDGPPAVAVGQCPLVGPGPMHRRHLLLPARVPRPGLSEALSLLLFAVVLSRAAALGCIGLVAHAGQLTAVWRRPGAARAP

[19] = biological target: T4, Myotonin-protein kinase (Homo sapiens); settings: at 10 µM
[20] = biological target: T5, Serine/threonine-protein kinase 17A (Homo sapiens) (UniProt Q9UEE5); settings: at 1 µM
T5 sequence (whole entry): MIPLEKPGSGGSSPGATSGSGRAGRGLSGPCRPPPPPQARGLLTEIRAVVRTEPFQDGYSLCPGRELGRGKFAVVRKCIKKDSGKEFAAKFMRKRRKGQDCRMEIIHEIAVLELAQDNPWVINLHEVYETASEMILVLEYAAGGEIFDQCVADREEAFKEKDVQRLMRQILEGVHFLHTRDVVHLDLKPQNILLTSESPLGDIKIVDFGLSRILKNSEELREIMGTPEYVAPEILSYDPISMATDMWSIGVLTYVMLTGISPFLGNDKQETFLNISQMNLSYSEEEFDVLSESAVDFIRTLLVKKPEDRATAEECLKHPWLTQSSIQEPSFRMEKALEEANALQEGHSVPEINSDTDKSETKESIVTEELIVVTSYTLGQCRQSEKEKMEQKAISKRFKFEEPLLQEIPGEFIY

Calcium/calmodulin-dependent protein kinase type 1 (Homo sapiens), sequence (Q14012 whole entry, looked up): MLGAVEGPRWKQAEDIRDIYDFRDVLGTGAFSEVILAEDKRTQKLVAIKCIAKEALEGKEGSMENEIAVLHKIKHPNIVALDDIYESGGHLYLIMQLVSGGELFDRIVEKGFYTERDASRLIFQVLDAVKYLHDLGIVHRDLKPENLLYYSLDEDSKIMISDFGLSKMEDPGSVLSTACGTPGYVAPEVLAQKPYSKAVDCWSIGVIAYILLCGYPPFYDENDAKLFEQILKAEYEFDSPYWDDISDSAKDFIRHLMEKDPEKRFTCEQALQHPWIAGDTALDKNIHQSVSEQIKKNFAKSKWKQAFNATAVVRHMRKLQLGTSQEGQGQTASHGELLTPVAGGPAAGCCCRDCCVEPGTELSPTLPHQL

| SMILES | residual activity [1] | residual activity [2] | residual activity [3] | residual activity [4] | residual activity [5] | residual activity [6] | residual activity [7] | residual activity [8] | residual activity [9] | residual activity [10] | residual activity [11] | residual activity [12] | residual activity [13] | residual activity [14] | residual activity [15] | residual activity [16] | residual activity [17] | residual activity [18] | residual activity [19] | residual activity [20] |
| --- | --- | --- | --- | --- | --- | --- | --- | --- | --- | --- | --- | --- | --- | --- | --- | --- | --- | --- | --- | --- |
| O=C1NC(=O)/C(=C/c2ccc3c(c2)OC(F)(F)O3)S1 | 86% | 83% | 94% | 71% | 102% | 86% | 106% | 82% | 99% | 72% | 81% | 95% | 96% | 110% | 66% | 130% | 105% | 104% | 104% | 118% |
| CC(=O)O/N=C1\C(=C2\C(=O)Nc3cc(Br)ccc32)Nc2ccccc21 | 82% | 50% | 79% | 27% | 23% | 4% | 17% | 4% | 100% | 90% | 84% | 86% | 65% | 107% | 94% | 91% | 71% | 106% | 89% | 63% |
| Nc1n[nH]c2nnc(-c3c(-c4ccccc4)nn4ccccc34)cc12 | 101% | 79% | 93% | 80% | 103% | 92% | 94% | 93% | 95% | 64% | 88% | 95% | 99% | 128% | 75% | 94% | 74% | 92% | 75% | 83% |
| Cc1nc2cc3nc(-c4cccs4)cnc3cc2n1C | 109% | 107% | 100% | 93% | 103% | 84% | 106% | 85% | 129% | 101% | 86% | 105% | 108% | 115% | 108% | 111% | 93% | 113% | 117% | 64% |
| CO[C@H]1[C@@H](OC)C[C@H](C)[C@@H](OC)C2=CC(=O)C=C(NC(=O)/C(C)=C/C=C/[C@H](OC)[C@@H](OC(N)=O)/C(C)=C/[C@@H]1C)C2=O | 115% | 88% | 97% | 93% | 107% | 100% | 102% | 110% | 89% | 81% | 78% | 104% | 114% | 89% | 75% | 98% | 99% | 147% | 127% | 86% |
| O=C(Nc1cccc(Nc2nccc(Nc3cccc(C(F)(F)F)c3)n2)c1)C1CC1 | 86% | 31% | 100% | 38% | 76% | 12% | 66% | 19% | 84% | 62% | 60% | 93% | 68% | 82% | 102% | 79% | 30% | 72% | 125% | 73% |
